Compound activity as filed in PubChem.
An excerpt weighted towards active compounds, which were near 1.2% of everything screened.
EPAC1 antagonist = blocks human EPAC1 exchange factor; 360,000 compounds, 0.14% hits; EPAC1 GEF assay, Rap1b-BODIPY-GDP exchange fluorescence; Potency, µM (highest dose often 115 µM), usual class: inhibitors; O95398; further: nearly all actives have a fitted effect of over 50% in size
USP1-UAF1 inh = blocks the human USP1/UAF1 deubiquitinase complex. O94782. recombinant USP1/UAF1, Ub-Rhodamine cleavage fluorescence. Potency, µM (top dose mostly 57.1 µM), actives largely listed as inhibitors. 390,000 compounds, 0.23% hits; further: nearly all actives have a fitted effect of over 60% in size
Target sequence (O94782 whole entry, looked up): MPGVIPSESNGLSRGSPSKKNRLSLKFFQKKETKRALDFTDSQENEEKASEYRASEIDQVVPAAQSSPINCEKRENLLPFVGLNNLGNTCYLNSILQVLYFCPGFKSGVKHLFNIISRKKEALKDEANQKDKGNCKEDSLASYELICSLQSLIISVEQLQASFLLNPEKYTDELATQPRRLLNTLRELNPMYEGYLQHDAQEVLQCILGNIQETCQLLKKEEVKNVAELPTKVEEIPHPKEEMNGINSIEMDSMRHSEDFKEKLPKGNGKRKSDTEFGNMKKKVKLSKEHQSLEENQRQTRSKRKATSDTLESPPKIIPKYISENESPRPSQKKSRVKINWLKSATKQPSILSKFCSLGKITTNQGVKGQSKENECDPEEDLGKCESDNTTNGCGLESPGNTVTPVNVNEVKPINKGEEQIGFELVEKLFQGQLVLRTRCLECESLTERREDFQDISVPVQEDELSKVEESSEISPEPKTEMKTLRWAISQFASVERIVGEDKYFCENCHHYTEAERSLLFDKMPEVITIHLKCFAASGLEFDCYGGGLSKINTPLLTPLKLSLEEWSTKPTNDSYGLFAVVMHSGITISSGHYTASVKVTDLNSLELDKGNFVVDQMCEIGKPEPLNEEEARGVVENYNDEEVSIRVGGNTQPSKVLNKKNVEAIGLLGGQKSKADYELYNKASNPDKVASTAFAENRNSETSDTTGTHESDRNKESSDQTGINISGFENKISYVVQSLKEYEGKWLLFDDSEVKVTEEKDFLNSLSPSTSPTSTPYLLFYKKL
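In this screen, compounds sit with the deubiquitinase complex (1nM) for 15 min at room temperature before Ub-Rho is added at 150nM final. Fluorescence rise is then followed for 6 reads every 60 seconds.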
VDR inhibitor = inhibitors of human vitamin D receptor. P11473. VDR-SRC2-3 peptide fluorescence polarization, 2 h. Potency, µM, usual class: inhibitors. 400,000 compounds, 0.93% hits. AID 504847
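VDR–SRC2-3 interaction, FP format. Cmpds 23 nl via pintool, brief spin, 2 h ambient incubation.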
EPAC1 agonist = agonists of human EPAC1 | EPAC1 agonist qHTS, biochemical assay; response scale: 100% = response to 6.5 mM cAMP | Potency, µM (doses to about 154 µM), usual class: activators | 360,000 compounds, 0.073% hits | AID 720707; further: nearly all actives have a fitted effect of over 60% in size
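Nucleotide exchange assay: 100 nM EPAC1 with 250 nM Rap1B loaded with BODIPY-GDP and 50 uM GDP, room temperature. Fluorescence (480/540 nm) read every 5 min for 30 min; signal change normalized to 6.5 mM cAMP as full agonist.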
EPAC2 agonist = agonists of human EPAC2 (RAPGEF4); Q8WZA2; EPAC2 activation, biochemical qHTS; response scale: 100% = 6.5 mM cAMP response; Potency, µM (highest dose often 154 µM), actives largely listed as activators; 360,000 compounds, 0.079% hits; AID 720711; further: nearly all actives have a fitted effect of over 50% in size
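EPAC2 (100 nM) mixed with Rap1B loaded with BODIPY-GDP (250 nM) plus 50 uM unlabeled GDP; compounds pinned in, 5 min RT, then read every 5 min for 30 min (ex 480, em 540 nm). Normalized to cAMP control.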
EPAC2 antag = blocks human EPAC2 exchange factor; Q8WZA2; EPAC2 GEF exchange of Rap1B-BODIPY-GDP, fluorescence; Potency, µM (top dose mostly 114 µM), most hits filed as inhibitors; 360,000 compounds, 0.18% hits; further: nearly all actives have a fitted effect of over 45% in size
A number is an active result; – = inactive; ? = inconclusive; · = not tested or not shown; ! = a repeat was not active. The call rests on the fitted dose curve; in most records, active means well fitted curve in the direction sought with a large enough effect; inconclusive means small, poorly fitted or top-dose-only effect, or another doubt; inactive means no such curve, though single readings can be large; an effect the other way counts as inactive or inconclusive.

SMILES | EPAC1 antagonist | USP1-UAF1 inh | VDR inhibitor | EPAC1 agonist | EPAC2 agonist | EPAC2 antag
CNCC(N)C(=O)O (stereo not given) | · | · | – | · | · | ·
COC(=O)C1=CO[C@@H](C)[C@@H]2CN3CC[C@]4(C(=O)Nc5c4ccc(OC)c5OC)[C@H]3C[C@H]12 | · | · | – | · | · | ·
N#CC(C#N)=NNc1ccc(OC(F)(F)F)cc1 | · | · | 0.89µM | · | · | ·
Cc1nn(C)c(C)c1-c1cccc2c1CCC(N(C)C)C2 (stereo not given) | · | · | – | · | · | ·
Cc1cc(C)cc(-n2c(O)c(C=Nc3ccc(N4CCOCC4)cc3)c(=O)[nH]c2=S)c1 | – | – | – | – | – | –
CCCCCC[C@H]1C(=O)O[C@H](C)[C@H](NC(=O)c2cccc(NC=O)c2O)C(=O)O[C@@H](C)[C@H]1OC(=O)CC(C)C | · | · | – | · | · | ·
CN(C)c1ccc(CNC(=O)Cn2c(=O)oc3cc(S(=O)(=O)N4CCCCCC4)ccc32)cc1 | · | ? | – | · | · | ·
Cc1cccc(-n2c(O)c(/C=C3/C(c4ccccc4)=Nc4ccccc43)c(=O)[nH]c2=O)c1 | – | ? | 89.1µM | – | – | –
COc1ccc(/C=C2/C(=O)N(c3ccccc3)N=C2C)cc1 | – | – | 89µM | – | – | –
O=C1NC(=O)N(c2ccccc2)C(=O)/C1=C\c1ccc([N+](=O)[O-])s1 | ? | 17.8µM | 39.8µM | – | – | –
[O]=[Sb]([OH])([OH])[c]1ccccc1 | · | · | 79µM | · | · | ·
N[C@]1(C(=O)O)CC[C@@H](C(=O)O)C1 (racemic) | · | · | – | · | · | ·
O=c1cc(-c2ccc(O)c(O)c2)oc2cc(O)cc(O)c12 | 44.7µM | ? | – | – | – | –
Clc1cc(Cl)c(-c2cc(Cl)c(Cl)cc2Cl)cc1Cl | – | – | – | – | – | 3.98µM
Cc1ccc(-n2c(O)c(/C=C3/C(c4ccccc4)=Nc4ccccc43)c(=O)[nH]c2=O)cc1 | ? | – | – | – | – | –
O=c1[nH]sc2cc(F)ccc12 | – | – | 7.1µM | – | – | –
F/C(COc1ccc2c(c1)[nH]c1ccccc12)=C1/CN2CCC1CC2 | · | · | – | · | · | ·
CC1=C(O)C(=O)C=C2C1=CC=C1C2(C)CCC2(C)C3CC(C)(C(=O)O)CCC3(C)CCC12C (stereo not given) | ? | – | 28.2µM | – | – | –
CN(CC(=O)O)C(=O)[C@H](Cc1ccccc1)NC(=O)[C@@H](CCCN=C(N)N)NC(=O)[C@@H](N)Cc1ccc(O)cc1 | · | · | – | · | · | ·
O=P(CN1CCN(c2ccccc2)CC1)(N1CCCCC1)N1CCCCC1 | – | – | – | – | – | –
CCCCC/C=C\C/C=C\C/C=C\C/C=C\CCCC(=O)OC(CO)CO | · | · | 35.5µM! | · | · | ·
CCCN(CCC)[C@@H]1CCc2c(OC)cccc2[C@@H]1C | · | · | – | · | · | ·
CN(C(=O)Oc1ccc([N+](=O)[O-])cc1)c1ccccc1 | – | – | – | – | – | –
CCCCn1c(O)c(C(CC)=NCCc2ccccc2)c(=O)[nH]c1=O | – | – | – | – | – | –
O=c1[nH]c(=S)n(-c2ccc(Br)cc2)c(O)c1C=Nc1ccc(N2CCOCC2)cc1 | – | 32µM | ? | – | – | –
SMILES | EPAC1 antagonist | USP1-UAF1 inh | VDR inhibitor | EPAC1 agonist | EPAC2 agonist | EPAC2 antag
COc1ccc(OC)c(N=Cc2c(O)n(Cc3ccccc3)c(=S)[nH]c2=O)c1 | – | 28.2µM | – | – | ? | –
O=C1C=CC(=O)c2c1ccc1c2ccc2ccccc21 | · | · | 3.16µM | · | · | ·
O=C(CCN1CCN(c2ccccc2)CC1)c1ccc(Br)cc1 | – | – | 89µM | – | – | –
CC1=NN(c2ccccc2)C(=O)/C1=C/c1c(O)[nH]c(=O)[nH]c1=O | – | – | – | – | – | –
Cc1ccccc1-n1c(O)c(/C=C/C=Nc2ccccc2)c(=O)[nH]c1=O | – | 31.6µM | – | 89.1µM | ? | –
N[C@H](CCP(=O)(O)O)C(=O)O | · | · | – | · | · | ·
CC(C)(C)OC(=O)N1CC[C@H]1COc1cnc[c]([Sn]([CH3])([CH3])[CH3])c1 | · | · | – | · | · | ·
CCc1c(C)nc(N)nc1N1N=C1SC(C(C)=O)C(C)=O | – | – | 22µM | – | – | –
